From the supplement of paper PMC8728848
The sample as a whole holds a higher share of the strongest signals than the screen did.

Assays:
Test in all cases: glycan array binding signal (z-score within array); higher = stronger binding
Details in all cases: glycan notation: IUPAC condensed, linker removed
[1] = biological target: Fuc(a1-2)Gal(b1-3)GalNAc
Method in brief: (§1)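 Columns mapping to the same glycan were averaged after glycan names were converted to IUPAC-condensed notation. The data come from 3228 arrays in the Consortium for Functional Glycomics database, limited to those with an available protein sequence. Binding is reported as a within-array Z-score averaged across arrays of one protein sequence and across linkers.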

[2] = biological target: Fuc(a1-2)Gal(b1-3)GalNAc(a1-3)[Fuc(a1-2)]Gal(b1-4)Glc
Method in brief: as §1

[3] = biological target: Fuc(a1-2)Gal(b1-3)GalNAc(b1-4)[Neu5Ac(a2-3)]Gal(b1-4)Glc
Method in brief: as §1

[4] = biological target: Fuc(a1-2)Gal(b1-3)[Fuc(a1-4)]GlcNAc
Method in brief: as §1

[5] = biological target: Fuc(a1-2)Gal(b1-3)[Fuc(a1-4)]GlcNAc(b1-3)[Gal(b1-4)GlcNAc(b1-6)]Gal(b1-4)Glc
Method in brief: as §1

[6] = biological target: Fuc(a1-2)Gal(b1-4)[Fuc(a1-3)]GlcNAc(b1-2)Man(a1-3)[Fuc(a1-2)Gal(b1-4)[Fuc(a1-3)]GlcNAc(b1-2)Man(a1-6)]Man(b1-4)GlcNAc(b1-4)GlcNAc
Method in brief: as §1

[7] = biological target: Fuc(a1-2)Gal(b1-4)[Fuc(a1-3)]GlcNAc(b1-3)Gal(b1-4)[Fuc(a1-3)]GlcNAc(b1-3)Gal(b1-4)[Fuc(a1-3)]GlcNAc
Method in brief: as §1

[8] = biological target: Fuc(a1-2)[GalNAc(a1-3)]Gal(b1-4)GlcNAc
Method in brief: as §1

[9] = biological target: Fuc(a1-3)[Gal(b1-4)]GlcNAc(b1-3)GalNAc
Method in brief: as §1

[10] = biological target: Gal(a1-3)Gal(b1-3)[Fuc(a1-4)]GlcNAc(b1-2)Man(a1-3)[Gal(a1-3)Gal(b1-3)[Fuc(a1-4)]GlcNAc(b1-2)Man(a1-6)]Man(b1-4)GlcNAc(b1-4)GlcNAc
Method in brief: as §1

[11] = biological target: Gal(a1-3)Gal(b1-4)Glc
Method in brief: as §1

[12] = biological target: Gal(a1-3)Gal(b1-4)GlcNAc(b1-3)GalNAc
Method in brief: as §1

[13] = biological target: Gal(a1-3)[Gal(a1-4)]Gal(b1-4)GlcNAc
Method in brief: as §1

[14] = biological target: Gal(a1-4)Gal(b1-4)GlcNAc
Method in brief: as §1

[15] = biological target: Gal(a1-4)GlcNAc
Method in brief: as §1

[16] = biological target: Gal(b1-3)GalNAc(a1-3)[Fuc(a1-2)]Gal(b1-4)Glc
Method in brief: as §1

[17] = biological target: Gal(b1-3)GlcNAc
Method in brief: as §1

[18] = biological target: Gal(b1-3)GlcNAc(b1-3)Gal(b1-4)GlcNAc
Method in brief: as §1

[19] = biological target: Gal(b1-4)GlcNAc(b1-2)Man(a1-3)[Gal(b1-4)GlcNAc(b1-2)Man(a1-6)]Man(b1-4)GlcNAc(b1-4)GlcNAc
Method in brief: as §1

[20] = biological target: Gal(b1-4)GlcNAc(b1-2)Man(a1-6)[GlcNAc(b1-2)Man(a1-3)]Man(b1-4)GlcNAc(b1-4)GlcNAc
Method in brief: as §1

[21] = biological target: Gal3S(b1-4)Glc6S
Method in brief: as §1

[22] = biological target: GalNAc(a1-3)Gal
Method in brief: as §1

[23] = biological target: GalNAc(b1-3)GalNAc
Method in brief: as §1

[24] = biological target: GalNAc(b1-4)GlcNAc
Method in brief: as §1

[25] = biological target: GlcNAc(a1-4)Gal(b1-3)GlcNAc
Method in brief: as §1

[26] = biological target: GlcNAc(b1-2)Gal(b1-3)GalNAc
Method in brief: as §1

[27] = biological target: GlcNAc(b1-2)Man(a1-3)[GlcNAc(b1-2)Man(a1-6)]Man(b1-4)GlcNAc(b1-4)GlcNAc
Method in brief: as §1

[28] = biological target: Kdn(a2-3)Gal(b1-3)GlcNAc
Method in brief: as §1

[29] = biological target: Kdn(a2-3)Gal(b1-4)[Fuc(a1-3)]GlcNAc
Method in brief: as §1

[30] = biological target: Kdn(a2-6)Gal(b1-4)GlcNAc
Method in brief: as §1

[31] = biological target: Man(a1-2)Man(a1-2)Man(a1-6)[Man(a1-3)]Man
Method in brief: as §1

[32] = biological target: Man(a1-2)Man(a1-3)Man
Method in brief: as §1

[33] = biological target: Man(a1-3)[Man(a1-6)]Man
Method in brief: as §1

[34] = biological target: Man(a1-3)[Man(a1-6)]Man(a1-6)[Man(a1-3)]Man
Method in brief: as §1

[35] = biological target: Neu5Ac(a2-3)Gal(b1-4)[Fuc(a1-3)]GlcNAc(b1-3)GalNAc
Method in brief: as §1

[36] = biological target: Neu5Ac(a2-6)Gal
Method in brief: as §1

[37] = biological target: Neu5Ac(a2-6)Gal(b1-4)GlcNAc(b1-3)GalNAc
Method in brief: as §1

[38] = biological target: Neu5Ac(a2-6)GalNAc
Method in brief: as §1

[39] = biological target: Neu5Ac(a2-6)GlcNAc(b1-4)GlcNAc
Method in brief: as §1

[40] = biological target: Neu5Ac(a2-8)Neu5Ac
Method in brief: as §1

[41] = biological target: Neu5Ac(a2-8)Neu5Ac(a2-3)[GalNAc(b1-4)]Gal(b1-4)Glc
Method in brief: as §1

B1: AcfC (Vibrio cholerae), Q57410 (protein)
chain: MKSKNRFLLISLLSFSTSVFADVNLYGPGGPHVPLIKVAESFEKSQSKRVNITFGPQATWNDKAKKNADILFGASEHSALAIAEGHSERFSKFNIHPVFMREAIILVKKGNPKNIKGMADLLKPGIGIVVNDGAGVSNTSGTAVWEDSVGRMKNVEKLQAFRSNIHVFAPNSGSARKAFVDGEDIDAWITWVDWAIANPTIGDMVRMEDEYRIYRDFNVVLAKNPSSEAIDFFDYLTKSKDAEAIFQHYGWFK
- glycan array binding signal (z-score) [1]: 0.244
- glycan array binding signal (z-score) [2]: -1.2
- glycan array binding signal (z-score) [3]: -0.09
- glycan array binding signal (z-score) [4]: 3.03
- glycan array binding signal (z-score) [5]: 1.12
- glycan array binding signal (z-score) [6]: 3.03
- glycan array binding signal (z-score) [7]: 2.22
- glycan array binding signal (z-score) [8]: -0.063
- glycan array binding signal (z-score) [9]: 1.43
- glycan array binding signal (z-score) [10]: 4.58
- glycan array binding signal (z-score) [11]: -0.864
- glycan array binding signal (z-score) [12]: -0.809
- glycan array binding signal (z-score) [13]: -0.149
- glycan array binding signal (z-score) [14]: 0.091
- glycan array binding signal (z-score) [15]: 0.322
- glycan array binding signal (z-score) [16]: 0.135
- glycan array binding signal (z-score) [17]: 0.247
- glycan array binding signal (z-score) [18]: -0.979
- glycan array binding signal (z-score) [19]: 3
- glycan array binding signal (z-score) [20]: 0.212
- glycan array binding signal (z-score) [21]: 0.515
- glycan array binding signal (z-score) [22]: 0.334
- glycan array binding signal (z-score) [23]: 0.05
- glycan array binding signal (z-score) [24]: 0.088
- glycan array binding signal (z-score) [25]: 0.098
- glycan array binding signal (z-score) [26]: -0.601
- glycan array binding signal (z-score) [27]: 0.375
- glycan array binding signal (z-score) [28]: 0.128
- glycan array binding signal (z-score) [29]: -0.465
- glycan array binding signal (z-score) [30]: -0.748
- glycan array binding signal (z-score) [31]: -0.753
- glycan array binding signal (z-score) [32]: -0.096
- glycan array binding signal (z-score) [33]: -0.136
- glycan array binding signal (z-score) [34]: 0.134
- glycan array binding signal (z-score) [35]: 6.97
- glycan array binding signal (z-score) [36]: 2.2
- glycan array binding signal (z-score) [37]: -0.94
- glycan array binding signal (z-score) [38]: -1.62
- glycan array binding signal (z-score) [39]: -0.781
- glycan array binding signal (z-score) [40]: 0.214
- glycan array binding signal (z-score) [41]: -0.835
